Laboratory results: PubChem BioAssay AID504332 (National Center for Advancing Translational Sciences (NCATS), 2011)
The campaign covered roughly 350,000 compounds. About 31,000 (8.9%) were called active. About 15% were inconclusive and are not listed. This is one part of a sample in which actives are shown more often than they occur. Calls follow the shape of the dose curve; as a rule, active = well fitted inhibition curve with a large enough effect; inconclusive = small, poorly fitted or top-dose-only effect; inactive = no such curve, though single readings can be large or run the other way.

Each compound was assayed against Histone-lysine N-methyltransferase EHMT2 (Homo sapiens) (UniProt Q96KQ7) (assay: qHTS Assay for Inhibitors of Histone Lysine Methyltransferase G9a). Settings: G9a H3K9 monomethylation, AlphaScreen, 2 h; series mostly up to 59 µM.
Procedure, shortened: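 Step 1: enzyme (final 20 nM) with compound, 15 min RT. Step 2: substrate peptide 500 nM and SAM 20 uM, 2 h RT. Step 3: anti-H3K9me1 antibody and AlphaScreen beads, 10 min, then plate read.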
% is scaled to controls: 0 for no effect and ±100 for the full control effect; potency is read from the fitted curve at half-maximal effect.
Also: nearly all actives have a fitted effect of over 75% in size.

Histone-lysine N-methyltransferase EHMT2 (Homo sapiens), sequence (Q96KQ7 913-1193 limits assumed): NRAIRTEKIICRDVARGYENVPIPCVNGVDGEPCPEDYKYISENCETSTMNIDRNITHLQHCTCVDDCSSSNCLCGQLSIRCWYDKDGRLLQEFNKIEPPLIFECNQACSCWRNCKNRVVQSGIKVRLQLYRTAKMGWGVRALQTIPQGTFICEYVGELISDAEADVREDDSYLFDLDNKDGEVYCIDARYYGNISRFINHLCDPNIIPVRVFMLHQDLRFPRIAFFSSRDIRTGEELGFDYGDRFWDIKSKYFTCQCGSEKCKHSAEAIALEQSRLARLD

Potency, active:
Cc1ccc(-c2c3c(=O)n(C)c(=O)n(C)c3cn2-c2ccccc2O)cc1 31.6 µM
CCN(c1ccccc1)S(=O)(=O)c1cccc(C(=O)O)c1 79.4 µM
CCS(=O)(=O)Nc1ccc(C(=O)NCCSc2ccccc2)cc1 79.4 µM
Cc1ccc(S(=O)(=O)C(C#N)c2nc3ccccc3nc2N2CCCC2)cc1C (stereo unspecified) 2.82 µM
CCCOc1ccc(/C(O)=C2/C(=O)C(=O)N(CCN(C)C)C2c2ccc(OC)c(OC)c2)cc1 (stereo unspecified) 10 µM
CCOc1ccc(C(C)=O)cc1COC(=O)CN1C(=O)NC2(CCCC2)C1=O 56.2 µM
CCc1cc2cc(OC)ccc2nc1SCC(=O)Nc1cc(OC)c(OC)cc1C(=O)O 50.1 µM
O=[N+]([O-])c1ccccc1/C=N/n1c(COc2ccccc2)n[nH]c1=S 1 µM
COc1ccc(C2C(C(C)=O)=C(O)C(=O)N2Cc2cccnc2)cc1 (stereo unspecified) 20 µM
O=C(COC(=O)c1ccc(F)cc1F)Nc1ncccn1 35.5 µM
CCn1c(SCC(=O)N/N=C/C=C/c2ccccc2[N+](=O)[O-])nnc1-c1ccccc1 39.8 µM
Cc1c(C)n(Cc2ccc(Cl)cc2)c2ccc(C(=O)NCCCN3CCOCC3)cc12 44.7 µM
N#Cc1c(-c2ccccc2)cc(-c2ccccc2)nc1SCC(=O)O 11.2 µM
NS(=O)(=O)c1ccc(NC(=S)NC(=O)c2cccnc2)cc1 50.1 µM
COc1cccc(CNCc2ccc3c(c2)OCO3)c1 22.4 µM
CC(=O)N1CCN(c2ccc(NCc3ccc(C(C)C)cc3)cc2)CC1 14.1 µM
CCN(c1ccc(NC(=O)COC(=O)CCc2nc3ccccc3n2-c2ccccc2)cc1)C(C)C 15.8 µM
Cc1cccc(NC(=S)NCc2ccc3[nH]c4c(c3c2)CCCC4)c1 39.8 µM

Potency, inactive:
CCC(C)Nc1oc(-c2ccc(COc3ccc(Cl)cc3)o2)nc1C#N (stereo unspecified)
O=S(=O)(O)c1nc2ccccc2n1Cc1ccc(Cl)cc1Cl
C/C(N)=C(/C#N)C(=O)COC(=O)C1=NN(c2ccccc2)C(=O)CC1
CC(C)(C)NC(=O)CSc1nnc(NC(=O)CCc2ccccc2)s1
CCOC(=O)C1CCCN(C(=O)c2ccc(-n3ccc4ccccc43)s2)C1 (stereo unspecified)
COc1cccc(C(=O)NC(=O)Nc2ccc(-c3cc(C(F)(F)F)nn3-c3ccccc3)cc2)c1
COc1ccc(S(=O)(=O)N(C)CC(=O)N2CCCC2)cc1Cl
Cc1ccc(OCC(=O)NCCCNC(=O)c2ccco2)cc1C
O=C(OCN1C(=O)c2ccccc2C1=O)/C(=C\c1ccco1)NC(=O)c1ccccc1
Cc1ccc(CN2CC(C(=O)N3CCN(S(=O)(=O)c4ccccc4)CC3)CC2=O)cc1 (stereo unspecified)
Cc1ccc(S(=O)(=O)N2CCC(C(=O)OCC(=O)N3CC(=O)Nc4ccccc43)CC2)cc1
COC(=O)C1(C)NC(c2ccc(C)cc2)C2C(=O)N(c3ccc(F)cc3)C(=O)C21 (stereo unspecified)
CC(C)C(=O)Nc1nc2c(s1)CC(C(C)(C)C)CC2 (stereo unspecified)
CS(=O)(=O)N1CCc2nc(-c3ccccc3)sc2C1
CCOC(=O)c1c(NC(=O)C2CCN(S(=O)(=O)c3ccc(Cl)cc3)CC2)sc2c1CCCC2
COc1ccc(NC(=O)Cn2c(=O)cc(C)c3c(C)nn(-c4cccc(Cl)c4C)c32)cc1OC
O=C(c1ccc(-n2cnnn2)cc1)N1CCN(C(c2ccccc2)c2ccccc2)CC1
CCCN(CC(=O)Nc1ccccc1OC)C(=O)CCC(=O)c1ccc(F)cc1
Cc1cc(C)cc(NC(=O)N2CCCCCCC2)c1
COc1cc(/C=N/O)cc(Br)c1OS(=O)(=O)c1ccc(C)cc1
COc1ccc(C)cc1NC(=O)C(=O)NCCc1sc(-c2cccc(C)c2)nc1C
O=C(CSc1ncc(CO)n1Cc1ccc(Cl)cc1)NCc1ccc(F)cc1
COc1ccc(-c2ccc3nnc(SCC(=O)Nc4ccc(NC(C)=O)cc4)n3n2)cc1
CC(NC(=O)c1cc(Sc2ccc(F)cc2F)nc2ccccc12)c1ccccc1 (stereo unspecified)
S=C(NCc1ccco1)NCc1ccccc1Cl
CCN(CC)S(=O)(=O)c1cc([N+](=O)[O-])ccc1N=Nc1c(O)n(C)c2ccccc12
CCNC(=O)CSc1nc(-c2ccccc2)cs1
Cn1cc(CNC(=O)c2ccc(OC3CCN(Cc4ccccn4)CC3)cc2)cn1
O=C(NCCN1CCN(C(=O)c2cccc([N+](=O)[O-])c2)CC1)C(=O)NCc1ccc(Cl)cc1
CC(C)(C)NS(=O)(=O)c1ccc(NC(=O)C2CCCO2)cc1 (stereo unspecified)
Nc1nc(Nc2ccccc2)nc(NCCO)c1[N+](=O)[O-]
Cc1ccc(C(C)C)c(OCCSc2nc3ccccc3n2CC(=O)O)c1
Cc1ccc(CNS(=O)(=O)CCNC(=O)c2ccccc2)cc1
COc1ccc(CNC(=O)COC(=O)c2ccc(C)c(S(=O)(=O)N3CCOCC3)c2)cc1OC
COc1ccc(-c2nn(-c3ccccc3)cc2C(=O)Nc2nc(CC(C)=O)ns2)cc1
CN(C)S(=O)(=O)c1ccc(NC(=O)COC(=O)Cn2[nH]c(=O)c3ccccc3c2=O)cc1
CC(C)Sc1oc(-c2cccs2)nc1S(=O)(=O)c1ccc(Cl)cc1
Cc1nc2c(-c3ccccc3)c(C)nn2c(C)c1CCC(=O)NCCc1ccccc1
COc1ccc(C(=O)OCC(=O)c2ccc(Cl)s2)c(OC)c1OC
Cc1ccccc1-c1ccc(C(=O)O)s1
COc1ccccc1CNC(=O)C(=O)NCC(c1ccco1)S(=O)(=O)c1ccc(F)cc1 (stereo unspecified)
COc1cccc(OC)c1C(=O)Nc1nnc(C(C)C)s1
Cc1ncc(CO)c(/C=N/NC(=O)c2cccc(S(=O)(=O)N3CCCC3)c2)c1O
COc1ccc(Cl)cc1NC(=O)CCn1c(=O)c2cccn2c2ccccc21
Cn1ccc2cc(S(=O)(=O)N3CCCC(C(=O)NCc4ccccc4F)C3)ccc21 (stereo unspecified)
O=C(COc1ccccc1)OCc1cc(=O)n2nc(-c3cccs3)sc2n1
CN(C)S(=O)(=O)c1cccc(NC(=O)COC(=O)/C=C/c2cccs2)c1
COc1ccccc1NC(=O)c1sc2nc(C)c(C(=O)Nc3ccc(Cl)cc3)c(-c3ccc(Br)cc3)c2c1N
COc1ccccc1/C=C/C1=NC(=C\N(C)C)/C(=O)O1
O=c1c2ccccc2nnn1CSc1nc2sc3c(c2c(=O)n1CC1CCCO1)CCC3 (stereo unspecified)
COc1ccc(NC(=O)Cn2c(=O)n(Cc3ccc(C(=O)NCc4ccccc4Cl)cc3)c(=O)c3ccccc32)cc1
Brc1ccc2c(c1)NC(c1cccnc1)=NC(c1ccccc1)=N2
Cc1ccc(NC(=O)Cn2cnc3nc4c(cc3c2=O)CCCC4)cc1Cl
COc1cc2c(cc1/C=C1/NC(=O)N(c3ccccc3)C1=O)OCO2
Cc1ccc(Cl)cc1NC(=O)CSc1nc2ccccc2nc1Cc1ccccc1
COc1cc(-c2c(-c3ccc4c(c3)OCO4)noc2C)ccc1F
Cc1nnc(SCC(=O)N2CCc3ccccc32)n1-c1ccccc1
COc1cc(OC)c(NC(=O)C2CCCN2C(=O)OCc2ccccc2)cc1Cl (stereo unspecified)
CCOC(=O)C1CCN(C(=O)CSc2c3c(nc4ccc(Cl)cc24)CCCC3)CC1
COc1cc(CN(C(=O)c2ccccc2Br)c2ccccn2)cc(OC)c1OC
CCOc1ccc(NC(=O)CSc2nncn2C)cc1

activity, negative = inhibition, inactive:
CN(C)S(=O)(=O)c1ccc(C(=O)NCC2(N3CCOCC3)CCCCC2)cc1 0.405% [at 2.33 µM]
COc1ccc(CCn2c(-c3ccco3)nc3nc4ccccc4nc32)cc1OC -36.8% [at 12.7 µM]
O=C(O)COc1nsnc1N1CCOCC1 20.7% [at 102 µM]
CC(C)=C1C2CCC1C1C(=O)N(NC(=O)c3ccco3)C(=O)C21 (stereo unspecified) 6.86% [at 102 µM]
CCC(C)N(C(=O)COC(=O)c1nc(Cl)ccc1Cl)C1CCS(=O)(=O)C1 (stereo unspecified) -0.744% [at 0.501 µM]
Cc1c(NS(=O)(=O)c2cc(C(=O)NCCc3ccc(F)cc3)cc(Cl)c2Cl)c(=O)n(-c2ccccc2)n1C -13.8% [at 102 µM]
O=C(NCCC1=CCCCC1)c1ccc(-n2cncn2)cc1 3.99% [at 12.7 µM]
CC(=O)Nc1ccc(NC(=O)CCN2C(=O)C3CC=CCC3C2=O)cc1 (stereo unspecified) -17% [at 12.7 µM]
CCOc1ccccc1Nc1ccc2nonc2c1[N+](=O)[O-] -2.07% [at 102 µM]
CC(C(=O)N1CCN(c2ccccc2F)CC1)c1ccc([N+](=O)[O-])cc1 (stereo unspecified) 13.1% [at 0.501 µM]
O=C(CCNC(=O)c1ccccc1Cl)NCc1ccco1 4% [at 12.7 µM]
Cc1csc(NC(=O)CSc2nc(=O)n(CCCN(C)C)c3c2CCC3)n1 -47% [at 102 µM]
CCc1ccc(C(=O)N2CCN(S(=O)(=O)c3sc(C(=O)O)c(C)c3C(=O)O)CC2)cc1 10.3% [at 2.33 µM]
Oc1cccc(/C=N/Nc2ccc(Cl)nn2)c1O 32.7% [at 102 µM]
CCN(C(=O)Cc1c(C(=O)O)n(CC)c2ccccc12)c1ccccc1C 26.7% [at 0.501 µM]
CNC(=O)C(=O)N/N=C/c1ccccn1 -131% [at 12.7 µM]
Cc1cccc(NC(=S)N2CCC(c3nc4ccccc4s3)CC2)c1 30.9% [at 0.501 µM]
